# Test results: the supplement of paper PMC6555819
# Columns and labels:
# Assay in all cases: PBM binding z-score (relative to random genomic background probes); higher = stronger binding; sequences stand for … in GC…GCGATTGACAGCGTAGAATGAAGG
# [1] = test system: RARb homodimer (NR concentration 270 nM)
# How it was run: (§1)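 Ligand-free nuclear receptor dimers were bound for 1 h to custom Agilent 4×180K protein-binding microarrays. Detection used antibodies against each partner (one per run). Binding z-scores rest on regression-normalized fluorescence, with random background probes as the reference.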
# [2] = test system: RARg:RXRa (NR concentration 270 nM, RXRa partner concentration 90 nM)
# How it was run: as §1
# [3] = test system: RARg homodimer (NR concentration 270 nM)
# How it was run: as §1
# [4] = test system: RXRa DBDmut IVT, anti-RXR (DBD mutation: RXRa K156A/R161A, NR concentration 90 nM)
# How it was run: as §1
# [5] = test system: RXRa homodimer (NR concentration 180 nM)
# How it was run: as §1
# [6] = test system: THRa:RXRa (NR concentration 90 nM, RXRa partner concentration 90 nM)
# How it was run: as §1
# [7] = test system: THRa homodimer (NR concentration 90 nM)
# How it was run: as §1
# [8] = test system: VDR homodimer (NR concentration 270 nM)
# How it was run: as §1
Sequence,PBM binding z-score [1],PBM binding z-score [2],PBM binding z-score [3],PBM binding z-score [4],PBM binding z-score [5],PBM binding z-score [6],PBM binding z-score [7],PBM binding z-score [8]
GCAGACAGGTGAAACGCAGGAAACTCAGGGTGGC,0.0136,0.246,0.0798,-0.424,0.715,0.142,-0.634,-0.569
CCTGCTAGGTCATGGTCCGCTAATCTACAGTATG,2.55,3.73,4.05,1.74,2.66,2.86,1.1,0.414
CCGGCTAGGTCATGGTCAGCTAATCTACAGTATG,3.33,4.11,4.99,1.48,3.01,2.99,1.57,0.619
CCAGACAGGTGAGAAGGTAATTCAGCCTCGATTA,0.446,0.488,0.401,-0.0232,0.24,0.0341,0.0221,-0.0971
CGTACGAGGGCATGAGTTGATAGCAAATGCCGAT,0.825,1.38,1.57,2.36,1.03,1.37,-0.172,1.67
TCTTGTAGATCAAGCAGGTGAAGAAAGCCTGAGT,-0.296,-0.262,-0.325,0.591,0.0351,-0.0555,-0.319,-0.154
GCTAGTTGGTCAGTGAAAGGTCACACACCGGTCG,4.96,5.66,4.94,0.305,5.62,3.42,1.71,1.73
TCTTGTAGATCTAAGGTTAAGAAAGCCGAAGCCT,0.513,0.36,0.019,1.06,1.21,2.16,1.26,-0.0148
CAGCCCAGGTCAGGGCCAGTATAGGAGGAACGTT,2.54,3.15,3.67,-0.41,2.25,2.73,1.48,0.168
TCTGCTAGGTCAGTTGGTCAGCTACCGAGCTGCC,2.77,2.45,3.07,0.34,0.83,1.22,-0.00528,-0.907
AGAATGAGGGCAATGAGTTGATAGCACGGGTGGC,1.18,1.31,1.47,2.27,0.95,1.59,0.363,3.47
TCATATAGGTAAAAGGTGATAGTCGGTGTGGTAA,1.15,0.851,0.577,1.76,1.86,0.901,0.434,0.283
GCATATAGGTAATACAAGGTGAAAGGCCGATTGT,1.08,0.593,0.747,0.113,0.895,4.07,0.753,0.114
TATACAGGGTCAAAGGCCCGAGTACGAATGTCGA,2.83,5.28,4.67,2.83,5.91,3.23,0.794,2.5
